# ChEMBL document CHEMBL4513149, “CO-ADD screening of MMV (CH) - MMV compounds” (2021)
# Entries with a potency or affinity are not part of this list.
# Test system: Klebsiella pneumoniae
# Details: Concentration 20 uM; ASSAY_TEST Inhibition of Bacterial Growth; detection method Absorption (OD600); MEDIA CAMHB; plate type 384well; NBS; CORNING #3640; time 18 hr
row,SMILES,Inhibition
1,Cc1cc(Cl)ccc1NC(=O)CCc1ccc(S(=O)(=O)NCC(C)C)cc1,8.81%
2,CNC(=O)C1Cc2ccccc2N1C(=O)Cc1ccc(F)cc1 (stereo not given),8.26%
3,CC(C)(C)OC(=O)N1CCN(c2cc(-c3ccc(Oc4ccccc4)cc3)n[nH]2)CC1,20.96%
4,Nc1ccc(C(=O)Nc2ccc(-c3nc4ccccc4o3)cc2)cc1,7.66%
5,CC(C)n1ncc2c(C(=O)NCC(c3cccs3)N3CCOCC3)cc(-c3ccccc3)nc21 (stereo not given),8.44%
6,CNC(=O)C1Cc2c([nH]c3cc(Cl)ccc23)C2(CCN(CCc3ccccc3)CC2)N1 (stereo not given),10.39%
7,Cc1c[nH]c(CCNC(=O)c2cc(-c3ccc(Cl)cc3)cs2)n1,19.09%
8,Cc1ccc(-c2cc(C(=O)Nc3cccnc3)c3cc(Br)ccc3n2)cc1,15.62%
9,Cl.Cn1ccnc1CNCCS(=O)(=O)c1cccc(Nc2ccc(-c3cccc(F)c3)cn2)c1,13.22%
10,CNC1C(OC2C(OC3C(O)C(O)C(NC(=N)N)C(O)C3NC(=N)N)OC(C)C2(O)C=O)OC(CO)C(O)C1O.CNC1C(OC2C(OC3C(O)C(O)C(NC(=N)N)C(O)C3NC(=N)N)OC(C)C2(O)C=O)OC(CO)C(O)C1O.O=S(=O)(O)O.O=S(=O)(O)O.O=S(=O)(O)O (stereo not given),-10.2%
11,COC(=O)c1ccc(F)cc1NS(=O)(=O)c1cccc(-c2cnn(Cc3ccccc3)c2)c1,14.02%
12,COc1cccc(CC(=O)N2CCC(n3c(C)nc4ccc(F)cc43)CC2)c1,12.2%
13,OC[C@H]1O[C@@H](n2c3ccc(Cl)cc3c3c(-c4cc5ccccc5o4)ncnc32)C(O)[C@H]1O (stereo not given in full),8.56%
14,CC(C)NCC(=O)Nc1cccc(C(=O)Nc2cccc(C(F)(F)F)c2)c1,10.29%
15,FC(F)(F)c1nnc2ccc(Cl)nn12,7.1%
16,O=C1COCc2ccc(Br)cc2N1Cc1ccc(C(F)(F)F)cc1,17.24%
17,CCCS(=O)(=O)N1CCC(CO)(Cc2ccccc2C(F)(F)F)CC1,9.23%
18,CN1CCN(S(=O)(=O)c2ccc(-c3ccc4c(Nc5ccc6nn[nH]c6c5)ccnc4c3)cc2)CC1,5.15%

row,SMILES,Inhibition
1,Cc1cc2nc(NC(=O)C(C)(C)C)nc(Cl)c2n1Cc1ccc(Cl)cc1,1.22%
2,Clc1ccc(CCNc2cc(-c3ccccc3)nc3ncnn23)cc1,8.91%
3,CCNC(=O)C(C)Nc1nc(-c2cccnc2)nc2sc(C)c(C)c12 (stereo not given),-9.71%
4,O=C(NCc1ccco1)N1CCN(Cc2ccc(Cl)s2)CC1,5.01%
5,Cc1cnc(N2CCN[C@@H](Cc3ccccc3)C2)nc1Oc1ccc(-n2ccnc2)cc1.Cl,8.14%
6,O=C(Nc1nc(-c2ccccn2)cs1)c1cncn1-c1ccccc1,11.31%
7,CC(C)(C)n1nc(Cc2cccc3ccccc23)c2c(N)ncnc21,2.54%
8,CC1CCCN(C(=O)C(C)Nc2cc(Cl)ccc2N2CCOCC2)C1 (stereo not given),10.27%
9,CN1CCC(c2cc(-c3ccncc3)c(-c3ccc(F)cc3)[nH]2)CC1,5.43%
10,CC(=O)Nc1ccc(-c2noc(CC3CCCN(Cc4cccc(F)c4C)C3)n2)cc1 (stereo not given),14.96%
11,Cc1cc(OCC(=O)NCc2ccccc2)c2cc(Br)ccc2n1,6.14%
12,O=C1[C@@H](Oc2ccccc2)[C@@H](c2ccc(Cl)cc2)N1CCn1cnc2c(NCc3ccccc3)ncnc21,2.13%
13,Cc1cc(C)cc(COc2ccc3c(C)c(CCC(=O)O)c(=O)oc3c2C)c1,9.77%
14,Cc1cccc(-c2nc(Nc3ccncn3)c3sccc3n2)n1,15.76%
15,Cc1cc(Cl)c(S(=O)(=O)N2CCCC2)cc1OCC(=O)NC1CCCCC1,2.55%
16,CCOc1ccccc1C(=O)Nc1cccc(-c2nc3ncccn3c2C)c1,11.04%
17,COc1cc2ncnc(NC3CCN(Cc4ccccc4)CC3)c2cc1OC,10.11%

# Test system: Candida albicans
# Details: 20 µM
row,SMILES,Inhibition
1,Cc1cc(Cl)ccc1NC(=O)CCc1ccc(S(=O)(=O)NCC(C)C)cc1,1.81%
2,CNC(=O)C1Cc2ccccc2N1C(=O)Cc1ccc(F)cc1 (stereo not given),3.31%
3,CC(C)(C)OC(=O)N1CCN(c2cc(-c3ccc(Oc4ccccc4)cc3)n[nH]2)CC1,5.58%
4,Nc1ccc(C(=O)Nc2ccc(-c3nc4ccccc4o3)cc2)cc1,15.1%
5,CC(C)n1ncc2c(C(=O)NCC(c3cccs3)N3CCOCC3)cc(-c3ccccc3)nc21 (stereo not given),4.59%
6,CNC(=O)C1Cc2c([nH]c3cc(Cl)ccc23)C2(CCN(CCc3ccccc3)CC2)N1 (stereo not given),3.22%
7,Cc1c[nH]c(CCNC(=O)c2cc(-c3ccc(Cl)cc3)cs2)n1,2.87%
8,Cc1ccc(-c2cc(C(=O)Nc3cccnc3)c3cc(Br)ccc3n2)cc1,4.34%
9,Cl.Cn1ccnc1CNCCS(=O)(=O)c1cccc(Nc2ccc(-c3cccc(F)c3)cn2)c1,4.46%
10,CNC1C(OC2C(OC3C(O)C(O)C(NC(=N)N)C(O)C3NC(=N)N)OC(C)C2(O)C=O)OC(CO)C(O)C1O.CNC1C(OC2C(OC3C(O)C(O)C(NC(=N)N)C(O)C3NC(=N)N)OC(C)C2(O)C=O)OC(CO)C(O)C1O.O=S(=O)(O)O.O=S(=O)(O)O.O=S(=O)(O)O (stereo not given),2.09%
11,COC(=O)c1ccc(F)cc1NS(=O)(=O)c1cccc(-c2cnn(Cc3ccccc3)c2)c1,6.83%
12,COc1cccc(CC(=O)N2CCC(n3c(C)nc4ccc(F)cc43)CC2)c1,3.01%
13,OC[C@H]1O[C@@H](n2c3ccc(Cl)cc3c3c(-c4cc5ccccc5o4)ncnc32)C(O)[C@H]1O (stereo not given in full),8.5%
14,CC(C)NCC(=O)Nc1cccc(C(=O)Nc2cccc(C(F)(F)F)c2)c1,3.29%
15,FC(F)(F)c1nnc2ccc(Cl)nn12,2.55%
16,O=C1COCc2ccc(Br)cc2N1Cc1ccc(C(F)(F)F)cc1,8.78%
17,CCCS(=O)(=O)N1CCC(CO)(Cc2ccccc2C(F)(F)F)CC1,3.76%
18,CN1CCN(S(=O)(=O)c2ccc(-c3ccc4c(Nc5ccc6nn[nH]c6c5)ccnc4c3)cc2)CC1,4.6%

row,SMILES,Inhibition
1,Cc1cc2nc(NC(=O)C(C)(C)C)nc(Cl)c2n1Cc1ccc(Cl)cc1,3.57%
2,Clc1ccc(CCNc2cc(-c3ccccc3)nc3ncnn23)cc1,16.3%
3,CCNC(=O)C(C)Nc1nc(-c2cccnc2)nc2sc(C)c(C)c12 (stereo not given),5.77%
4,O=C(NCc1ccco1)N1CCN(Cc2ccc(Cl)s2)CC1,2.08%
5,Cc1cnc(N2CCN[C@@H](Cc3ccccc3)C2)nc1Oc1ccc(-n2ccnc2)cc1.Cl,2.69%
6,O=C(Nc1nc(-c2ccccn2)cs1)c1cncn1-c1ccccc1,1.74%
7,CC(C)(C)n1nc(Cc2cccc3ccccc23)c2c(N)ncnc21,3.16%
8,CC1CCCN(C(=O)C(C)Nc2cc(Cl)ccc2N2CCOCC2)C1 (stereo not given),5.64%
9,CN1CCC(c2cc(-c3ccncc3)c(-c3ccc(F)cc3)[nH]2)CC1,0.45%
10,CC(=O)Nc1ccc(-c2noc(CC3CCCN(Cc4cccc(F)c4C)C3)n2)cc1 (stereo not given),3.14%
11,Cc1cc(OCC(=O)NCc2ccccc2)c2cc(Br)ccc2n1,0.18%
12,O=C1[C@@H](Oc2ccccc2)[C@@H](c2ccc(Cl)cc2)N1CCn1cnc2c(NCc3ccccc3)ncnc21,33.5%
13,Cc1cc(C)cc(COc2ccc3c(C)c(CCC(=O)O)c(=O)oc3c2C)c1,6.48%
14,Cc1cccc(-c2nc(Nc3ccncn3)c3sccc3n2)n1,3.59%
15,Cc1cc(Cl)c(S(=O)(=O)N2CCCC2)cc1OCC(=O)NC1CCCCC1,9.11%
16,CCOc1ccccc1C(=O)Nc1cccc(-c2nc3ncccn3c2C)c1,6.34%
17,COc1cc2ncnc(NC3CCN(Cc4ccccc4)CC3)c2cc1OC,2.88%
